# From ChEMBL document CHEMBL5724796, “Tm Shift (DSF) assay results for EUbOPEN Chemogenomics Library” (2024)
# Residues, ends and D or L forms follow the SMILES beside them. *: point of attachment. Cbz = O=C(OCc1ccccc1)*; CH2F = FC*
# Key:
# Settings in all cases: Compound concentration 20.0 uM
# [1] = target: Tyrosine-protein kinase ABL1 (Homo sapiens) (UniProt P00519)
# [2] = target: Bromodomain-containing protein 4 (Homo sapiens) (UniProt O60885)
# [3] = target: Cyclin-dependent kinase 2 (Homo sapiens) (UniProt P24941)
# [4] = target: Casein kinase I isoform delta (Homo sapiens) (UniProt P48730)
# [5] = target: Glycogen synthase kinase-3 beta (Homo sapiens) (UniProt P49841)
# [6] = target: Mitogen-activated protein kinase 1 (Homo sapiens) (UniProt P28482)
# [7] = target: T1, Aurora kinase A (Homo sapiens) (UniProt O14965)
# T1 sequence (whole entry): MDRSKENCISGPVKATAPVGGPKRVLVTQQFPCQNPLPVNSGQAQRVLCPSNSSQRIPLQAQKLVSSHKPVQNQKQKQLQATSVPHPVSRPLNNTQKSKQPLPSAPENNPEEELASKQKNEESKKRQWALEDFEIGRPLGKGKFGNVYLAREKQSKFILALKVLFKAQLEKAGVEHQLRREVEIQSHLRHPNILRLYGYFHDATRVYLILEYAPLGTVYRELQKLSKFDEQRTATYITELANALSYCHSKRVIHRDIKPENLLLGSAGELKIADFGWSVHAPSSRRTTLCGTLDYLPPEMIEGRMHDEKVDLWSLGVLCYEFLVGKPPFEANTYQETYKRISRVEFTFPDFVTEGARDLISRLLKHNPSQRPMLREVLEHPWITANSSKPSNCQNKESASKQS
# [8] = target: T2, Transcription intermediary factor 1-alpha (Homo sapiens) (UniProt O15164)
# T2 sequence (whole entry): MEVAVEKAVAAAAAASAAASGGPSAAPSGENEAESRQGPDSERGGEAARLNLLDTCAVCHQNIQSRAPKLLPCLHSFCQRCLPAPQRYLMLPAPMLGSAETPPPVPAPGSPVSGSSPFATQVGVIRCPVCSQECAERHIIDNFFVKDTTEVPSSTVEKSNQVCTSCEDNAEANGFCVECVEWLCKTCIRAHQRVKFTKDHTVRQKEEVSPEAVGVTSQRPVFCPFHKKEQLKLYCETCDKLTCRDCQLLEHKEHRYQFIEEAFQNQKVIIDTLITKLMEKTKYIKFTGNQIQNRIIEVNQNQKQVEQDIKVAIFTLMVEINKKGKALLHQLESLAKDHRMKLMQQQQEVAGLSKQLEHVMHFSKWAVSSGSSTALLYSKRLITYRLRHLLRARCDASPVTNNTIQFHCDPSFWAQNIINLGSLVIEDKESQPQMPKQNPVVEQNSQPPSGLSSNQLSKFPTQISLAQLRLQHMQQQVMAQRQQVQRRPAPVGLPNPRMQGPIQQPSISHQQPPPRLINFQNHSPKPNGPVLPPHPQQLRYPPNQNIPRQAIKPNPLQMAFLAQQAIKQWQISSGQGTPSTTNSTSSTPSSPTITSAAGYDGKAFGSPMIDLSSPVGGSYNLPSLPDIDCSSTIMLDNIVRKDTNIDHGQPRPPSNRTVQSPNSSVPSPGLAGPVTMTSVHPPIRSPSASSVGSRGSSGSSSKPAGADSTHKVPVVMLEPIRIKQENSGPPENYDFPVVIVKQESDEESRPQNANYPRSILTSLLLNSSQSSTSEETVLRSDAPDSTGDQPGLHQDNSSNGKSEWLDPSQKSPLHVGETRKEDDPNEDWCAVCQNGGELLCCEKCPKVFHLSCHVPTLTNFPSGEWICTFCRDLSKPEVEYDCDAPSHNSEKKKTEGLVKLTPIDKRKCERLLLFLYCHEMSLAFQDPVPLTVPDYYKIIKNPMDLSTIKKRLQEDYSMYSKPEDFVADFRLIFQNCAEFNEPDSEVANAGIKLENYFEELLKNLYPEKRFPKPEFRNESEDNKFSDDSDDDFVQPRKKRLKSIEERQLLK
# Sequence of Casein kinase I isoform delta (Homo sapiens) (P48730 whole entry, looked up, canonical isoform): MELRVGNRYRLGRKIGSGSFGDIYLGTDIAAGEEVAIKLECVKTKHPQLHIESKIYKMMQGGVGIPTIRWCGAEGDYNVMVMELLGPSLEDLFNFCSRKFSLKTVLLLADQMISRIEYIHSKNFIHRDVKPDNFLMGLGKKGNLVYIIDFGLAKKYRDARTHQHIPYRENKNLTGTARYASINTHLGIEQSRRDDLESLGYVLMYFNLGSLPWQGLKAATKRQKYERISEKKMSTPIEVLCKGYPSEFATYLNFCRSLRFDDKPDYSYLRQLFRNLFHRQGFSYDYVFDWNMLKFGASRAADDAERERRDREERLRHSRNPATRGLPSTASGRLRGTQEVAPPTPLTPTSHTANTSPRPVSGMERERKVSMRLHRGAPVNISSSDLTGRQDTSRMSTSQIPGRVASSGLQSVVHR
# Sequence of Tyrosine-protein kinase ABL1 (Homo sapiens) (P00519 whole entry): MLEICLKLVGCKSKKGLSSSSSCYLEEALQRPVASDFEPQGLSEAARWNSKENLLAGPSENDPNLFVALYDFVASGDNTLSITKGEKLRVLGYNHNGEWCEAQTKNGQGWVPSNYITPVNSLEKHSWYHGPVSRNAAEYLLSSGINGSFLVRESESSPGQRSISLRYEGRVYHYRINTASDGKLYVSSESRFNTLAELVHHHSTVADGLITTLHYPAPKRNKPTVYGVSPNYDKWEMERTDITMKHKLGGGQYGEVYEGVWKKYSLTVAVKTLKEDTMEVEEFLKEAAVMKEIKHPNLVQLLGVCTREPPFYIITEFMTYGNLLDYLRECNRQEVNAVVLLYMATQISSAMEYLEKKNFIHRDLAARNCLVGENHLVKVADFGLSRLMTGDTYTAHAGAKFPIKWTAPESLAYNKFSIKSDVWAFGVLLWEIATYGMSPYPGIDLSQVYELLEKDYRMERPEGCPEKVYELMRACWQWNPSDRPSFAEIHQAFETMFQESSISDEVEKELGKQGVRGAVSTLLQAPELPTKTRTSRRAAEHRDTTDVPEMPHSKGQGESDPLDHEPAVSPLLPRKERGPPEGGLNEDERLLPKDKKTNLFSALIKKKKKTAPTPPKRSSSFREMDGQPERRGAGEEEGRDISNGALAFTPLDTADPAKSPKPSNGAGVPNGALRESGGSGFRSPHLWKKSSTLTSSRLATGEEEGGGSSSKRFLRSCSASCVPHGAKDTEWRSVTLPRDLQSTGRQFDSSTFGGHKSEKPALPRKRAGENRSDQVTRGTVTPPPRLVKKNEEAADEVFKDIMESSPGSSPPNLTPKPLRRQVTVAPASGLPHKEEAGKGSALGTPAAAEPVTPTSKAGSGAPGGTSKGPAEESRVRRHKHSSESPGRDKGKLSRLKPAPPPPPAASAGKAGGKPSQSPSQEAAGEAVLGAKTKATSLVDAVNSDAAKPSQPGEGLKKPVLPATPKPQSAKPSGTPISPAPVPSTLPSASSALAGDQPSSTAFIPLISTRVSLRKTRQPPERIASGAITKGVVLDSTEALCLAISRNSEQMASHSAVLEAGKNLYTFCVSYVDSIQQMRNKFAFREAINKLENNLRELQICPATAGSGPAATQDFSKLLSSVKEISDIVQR
# Sequence of Mitogen-activated protein kinase 1 (Homo sapiens) (P28482 whole entry): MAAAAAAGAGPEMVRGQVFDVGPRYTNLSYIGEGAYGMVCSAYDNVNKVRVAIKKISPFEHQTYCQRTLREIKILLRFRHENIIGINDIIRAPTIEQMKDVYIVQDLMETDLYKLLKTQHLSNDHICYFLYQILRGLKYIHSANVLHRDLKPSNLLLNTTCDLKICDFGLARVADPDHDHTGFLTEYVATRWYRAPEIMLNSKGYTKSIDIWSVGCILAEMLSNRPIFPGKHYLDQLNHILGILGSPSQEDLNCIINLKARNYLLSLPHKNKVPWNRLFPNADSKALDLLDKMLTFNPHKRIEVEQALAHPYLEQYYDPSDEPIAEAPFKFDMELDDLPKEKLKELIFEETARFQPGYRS
# Sequence of Glycogen synthase kinase-3 beta (Homo sapiens) (P49841 whole entry, looked up): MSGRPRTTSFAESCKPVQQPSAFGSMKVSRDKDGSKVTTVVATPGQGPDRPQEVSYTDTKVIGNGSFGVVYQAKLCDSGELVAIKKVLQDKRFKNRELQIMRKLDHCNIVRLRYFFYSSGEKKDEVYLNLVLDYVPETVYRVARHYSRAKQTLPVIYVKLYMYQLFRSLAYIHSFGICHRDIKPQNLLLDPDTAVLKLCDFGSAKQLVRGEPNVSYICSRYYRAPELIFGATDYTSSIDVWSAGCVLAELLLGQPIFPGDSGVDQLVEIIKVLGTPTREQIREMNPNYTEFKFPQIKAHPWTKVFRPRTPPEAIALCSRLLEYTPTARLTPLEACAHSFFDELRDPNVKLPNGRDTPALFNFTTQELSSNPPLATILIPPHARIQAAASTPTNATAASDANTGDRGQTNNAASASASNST
smiles,measurement,setting,value
CCCCCCCCCCCCC/C=C/[C@@H](O)[C@H](CO)NC(=O)CCl,ΔTm,[1],0.07 °C
same,ΔTm,[2],-0.55 °C
same,ΔTm,[3],-0.22 °C
same,ΔTm,[4],2.15 °C
same,ΔTm,[5],-0.08 °C
same,ΔTm,[6],1.33 °C
same,ΔTm,[7],0.17 °C
same,ΔTm,[8],-0.39 °C
CC(=O)N[C@@H](CC(C)C)C(=O)N[C@@H](CCC(=O)O)C(=O)N[C@H](C(=O)N[C@H](C=O)CC(=O)O)C(C)C (Ac-LEVD-aldehyde),ΔTm,[1],0.2 °C
same,ΔTm,[2],-2.55 °C
same,ΔTm,[3],-0.57 °C
same,ΔTm,[4],0.25 °C
same,ΔTm,[5],-2.05 °C
same,ΔTm,[6],-0.12 °C
same,ΔTm,[7],-1.87 °C
same,ΔTm,[8],-2.52 °C
CCCCCCCC(=O)N[C@H](CN1CCCC1)[C@H](O)c1ccc2c(c1)OCCO2,ΔTm,[1],0.07 °C
same,ΔTm,[2],-0.36 °C
same,ΔTm,[3],-0.06 °C
same,ΔTm,[4],-0.32 °C
same,ΔTm,[5],-0.11 °C
same,ΔTm,[6],0.14 °C
same,ΔTm,[7],-1.58 °C
same,ΔTm,[8],-0.39 °C
COc1ccc(-c2c(-c3ccc(C#N)c(F)c3)nc(N3CCC(N)CC3)n(C)c2=O)cc1F,ΔTm,[1],0.65 °C
same,ΔTm,[2],-3.53 °C
same,ΔTm,[3],0 °C
same,ΔTm,[4],0 °C
same,ΔTm,[5],-0.33 °C
same,ΔTm,[6],0.2 °C
same,ΔTm,[7],-2.24 °C
same,ΔTm,[8],-0.36 °C
O=C(NCCCc1ccccc1)c1cccc(-c2cc(O)c3ncccc3c2)c1,ΔTm,[1],0.62 °C
same,ΔTm,[2],-0.53 °C
same,ΔTm,[3],0.91 °C
same,ΔTm,[4],0.06 °C
same,ΔTm,[5],0.84 °C
same,ΔTm,[6],0.32 °C
same,ΔTm,[7],-0.61 °C
same,ΔTm,[8],0.72 °C
C[C@]1(c2nc3c(C(N)=O)cccc3[nH]2)CCCN1,ΔTm,[1],0.02 °C
same,ΔTm,[2],-2.57 °C
same,ΔTm,[3],-0.1 °C
same,ΔTm,[4],0.16 °C
same,ΔTm,[5],-0.63 °C
same,ΔTm,[6],-0.01 °C
same,ΔTm,[7],-1.66 °C
same,ΔTm,[8],1.28 °C
COC(=O)CC[C@H](NC(=O)[C@H](C)NC(=O)OCc1ccccc1)C(=O)N[C@H](C(=O)N[C@@H](CC(=O)OC)C(=O)CF)C(C)C (Cbz-AE(OMe)VD(OMe)-CH2F),ΔTm,[1],0.32 °C
same,ΔTm,[2],-1.14 °C
same,ΔTm,[3],-0.09 °C
same,ΔTm,[4],-0.04 °C
same,ΔTm,[5],-0.78 °C
same,ΔTm,[6],-0.86 °C
same,ΔTm,[7],-1.1 °C
same,ΔTm,[8],-1.06 °C
O=C(C=Cc1ccc(O)cc1)c1ccc(O)cc1O,ΔTm,[1],6.6 °C
same,ΔTm,[2],1.51 °C
same,ΔTm,[3],1.64 °C
same,ΔTm,[4],1.31 °C
same,ΔTm,[5],2.87 °C
same,ΔTm,[6],1.33 °C
same,ΔTm,[7],1.81 °C
same,ΔTm,[8],-0.03 °C
CC(C)NCC(O)COC(Cn1c2ccccc2c2ccccc21)Cn1c2ccccc2c2ccccc21 (stereo not given),ΔTm,[1],0.25 °C
same,ΔTm,[2],0 °C
same,ΔTm,[3],-0.87 °C
same,ΔTm,[4],-0.3 °C
same,ΔTm,[5],-5.02 °C
same,ΔTm,[6],-15 °C
same,ΔTm,[7],-0.78 °C
same,ΔTm,[8],-3.49 °C
Cc1noc2c1-c1ccccc1C(c1ccc(Cl)cc1)=N[C@H]2CC(N)=O,ΔTm,[1],0.53 °C
same,ΔTm,[2],8.17 °C
same,ΔTm,[3],0.94 °C
same,ΔTm,[4],0.05 °C
same,ΔTm,[5],-0.25 °C
same,ΔTm,[6],0.12 °C
same,ΔTm,[7],-2.42 °C
same,ΔTm,[8],-0.29 °C
C[C@H](NC(=O)[C@H](Cc1ccccc1)NC(=O)OCc1ccccc1)C(=O)CF,ΔTm,[1],0.31 °C
same,ΔTm,[2],-2.33 °C
same,ΔTm,[3],0.15 °C
same,ΔTm,[4],0.19 °C
same,ΔTm,[5],-0.61 °C
same,ΔTm,[6],-0.19 °C
same,ΔTm,[7],-0.86 °C
same,ΔTm,[8],-1.01 °C
C[C@]12CCCN1CC1=NNC(=O)c3cc(F)cc4[nH]c2c1c34,ΔTm,[1],0.67 °C
same,ΔTm,[2],2.16 °C
same,ΔTm,[3],2.04 °C
same,ΔTm,[4],1.06 °C
same,ΔTm,[5],8.59 °C
same,ΔTm,[6],0.1 °C
same,ΔTm,[7],1.26 °C
same,ΔTm,[8],0 °C
CC(c1cccc2ccccc12)n1cnc2c(=O)[nH]c(Cc3ccccc3)nc21 (stereo not given),ΔTm,[1],0.22 °C
same,ΔTm,[2],-5.4 °C
same,ΔTm,[3],-0.82 °C
same,ΔTm,[4],0.84 °C
same,ΔTm,[5],-1 °C
same,ΔTm,[6],-0.16 °C
same,ΔTm,[7],-3.08 °C
same,ΔTm,[8],-1.81 °C
CCOc1ccc(Cc2cc([C@]34OC[C@](CO)(O3)[C@@H](O)[C@H](O)[C@H]4O)ccc2Cl)cc1,ΔTm,[1],0.25 °C
same,ΔTm,[2],2.11 °C
same,ΔTm,[3],0.62 °C
same,ΔTm,[4],-0.26 °C
same,ΔTm,[5],-0.1 °C
same,ΔTm,[6],0.67 °C
same,ΔTm,[7],-0.99 °C
same,ΔTm,[8],1.7 °C
Nc1ccccc1NC(=O)c1ccc(CNc2nccc(-c3cccnc3)n2)cc1,ΔTm,[1],1.28 °C
same,ΔTm,[2],-1.59 °C
same,ΔTm,[3],0.7 °C
same,ΔTm,[4],2.88 °C
same,ΔTm,[5],0.76 °C
same,ΔTm,[6],0.18 °C
same,ΔTm,[7],5.93 °C
same,ΔTm,[8],-0.03 °C
